Laboratory results reported in PubChem BioAssay (NCATS).
Records with an inconclusive call do not appear. Calls of active or inactive are those of the source. The call rests on the fitted dose curve; in most records, active means well fitted inhibition curve with a large enough effect; inconclusive means small, poorly fitted or top-dose-only effect; inactive means no such curve, though single readings can be large or run the other way.

Test: Primary qHTS for small molecule stabilizers of the endoplasmic reticulum resident proteome: Secreted ER Calcium Modulated Protein (SERCaMP) assay (AID 1508630)
Details: SH-SY5Y GLuc-SERCaMP (Gaussia luciferase released on ER calcium loss) secretion, thapsigargin, luminescence; series mostly up to 38.4 µM; activity change, negative = inhibition: at the top concentration
In short: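 The SH-SY5Y reporter protocol was run at 3 concentrations up to 38.3 uM (primary) or 11 concentrations (follow-up): 16 h compound, 100 nM thapsigargin for 4 h, then extracellular luciferase luminescence.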
On the % scale 0 is the no-effect control and ±100 the full control effect.

Activity change, negative = inhibition, inactive:
O=C1CCCC2[C@@H]3CCC[N@+]4([O-])CCC[C@H](CN12)C34 (stereo partly drawn) -12.8%
COc1ccc(-c2cc3ccccc3c(=O)o2)cc1 -10.2%
COC(=O)[C@H]1Cc2c([nH]c3ccccc23)CN1C(=O)COc1ccc2c(C)cc(=O)oc2c1 26.7%
C=C[C@@H](C1=CC(=O)C(OC)=C(OC)C1=O)c1ccccc1 123%
C[n+]1ccc(/C=C/c2ccc3ccccc3c2)cc1 4.42%
O=C1c2ccccc2-n2c1nc1ccccc1c2=O 3.55%
O=C(O)c1c(C(=O)O)c2ccccc2[nH]c1=O -23.7%
COc1ccc(/C=C2\NC(=O)[C@@H]3Cc4ccccc4CN3C2=O)cc1 1.26%
N=c1ccn2c(n1)OCC1C2O[C@@H](O)[C@H]1O (stereo partly drawn) -9.79%
O=C(O)C[C@@H]1NC(=O)[C@H](Cc2ccccc2)NC1=O 5.11%
C[C@@H](C1[C@@H](O)CC2C3C=CC4C[C@@H](O)CC[C@]4(C)[C@H]3CC[C@@]21C)[C@@H]1CCCCN1 (stereo partly drawn) -29.1%
COc1ccc([C@H]2c3cc(OC)c(OC)cc3C[C@@H](C)[C@@H]2C)cc1OC -0.607%
CCOC(=O)c1ncc2[nH]c3cccc(OC(C)C)c3c2c1C -18.8%
COc1cc2c(cc1OC)C(c1c[nH]c3ccccc13)NCC2 (stereo not drawn) -29.2%
CC1=CC(=O)OC1Cc1ccc2ccccc2n1 (stereo not drawn) 1.73%
COc1cccc2c3c(c(C)nc12)CC(CO)O3 (stereo not drawn) -6.43%
COc1ccc([C@@H](C)C(=O)c2ccc(O)cc2O)cc1 15.6%
COc1ccc(C2c3cc(OC)c(OC)cc3Cc3c4cc(OC)c(OC)cc4cc[n+]32)cc1OC (stereo not drawn) -7.84%
C=C1C[C@H](OC(=O)C(C)(O)CCl)C2C(=C)C(=O)O[C@@H]2C2C1C[C@H](O)[C@]2(O)CCl (stereo partly drawn) 123%
COc1ccc(/C=C/c2cc(OC)c(OC)cc2CC[N+](C)(C)C)cc1 -26%
C[C@H]1OC(=O)CC[C@@H]2[C@]1(C)CCC1[C@@]2(C)CC[C@@]2(C)C3CC(C)(C)CC[C@]3(CO)CC[C@]12C (stereo partly drawn) -10.2%
COc1cc(C(=O)Oc2ccc3c(OC)c4ccoc4nc3c2OC)cc(OC)c1OC -5.66%
Cn1c2c(c(=O)c3ccccc31)C[C@@H](O)C(C)(C)O2 -24.4%
C[C@]12CCC(=O)C=C1CCC1C3CC[C@](O)(C(=O)CO)[C@@]3(C)CC3OC312 (stereo partly drawn) -32.8%
COC1=C[C@@H](C)C2CC3OC(=O)C[C@H]4C(C)=C(OC)C(=O)C([C@@]2(C)C1=O)[C@@]34C (stereo partly drawn) -14.5%
COc1ccc(C(=O)OC2CC3CC[C@H](C2)N3C(C)=O)cc1OC (stereo partly drawn) 5.69%
CC1=CC2C(=O)c3cccc(O)c3C(=O)C2C(O)=C1 (stereo not drawn) 1.86%
COc1c(C=O)c(=O)[nH]c2c(OC)cccc12 -1.92%
COc1c(O)cc2c(=O)oc3c(OC)c(O)cc4c(=O)oc1c2c34 -15.1%
COc1ccc(/C(=C\C(=O)O)c2nccc3cc(OC)c(OC)cc23)cc1OC -4.85%
O=C(NC[C@H](O)c1ccccc1)c1ccccc1 26.3%
Oc1cc2c(cc1O)[C@@H]1c3ccc(O)c(O)c3OC[C@]1(O)C2 -0.74%
CC1=CC2C(C)(C)CC(=O)C[C@]2(C)CC1COc1ccc2c(c1)CC(=O)C=C2 (stereo partly drawn) 8.67%
CC1OCC23CC[C@@]4(C)CCC(C)(C)C[C@H]4[C@]2(C)CCC12C3CC[C@@]1(C)C2C(=O)CC(=O)[C@@H]1C (stereo partly drawn) -15.3%
CN(C)CCc1cc2c(c3c1ccc1ccccc13)OCO2 15%
OCC1=CC[N+]2(Cc3ccccc3)CCC(O)[C@@H]12 (stereo partly drawn) -23.2%
O=C(O)c1ccccc1-c1oc2cc(O)ccc2c(=O)c1Oc1ccccc1 11%
C/C=C/c1ccc2oc(-c3ccc(O)cc3)c(C)c2c1 10.8%
